The values below come from PubChem BioAssay (NCI).

The panel holds about 83,000 compounds, 20% with a hit somewhere; the sample as a whole holds those more often.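 Step 1: grow cells in 96-well plates. Step 2: add test compound at a single concentration. Step 3: incubate 48 h. Step 4: record percent growth.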 Unmarked numbers belong to inactive results. Active and inactive are the calls of the source. Rule for the calls: active = growth percent below 10; inactive = the rest.

Some test systems named below: NCI-H23 lung; NCI-H226 lung; NCI-H322M lung; HOP-62 NSCLC; NCI-H460 lung; HOP-92 NSCLC; NCI-H522 lung; A549/ATCC NSCLC; 786-0 renal; COLO 205 colon; DU-145 prostate; K-562 leukemia; MALME-3M melanoma; MDA-MB-231 breast; RXF 393 renal; SF-268 CNS; SF-295 CNS; SF-539 CNS; UACC-257 melanoma; M14 melanoma.
Common to all, as to assay: NCI-60 one-dose screen, 48 h (100 = growth as untreated, 0 = no growth, -100 = all killed)
Details in all cases: 10 µM unless noted

Take `Nn1c(Nc2ccc(S(=O)(=O)Nc3ncccn3)cc2)nnc(/C=C/c2c(O)ccc3ccccc23)c1=O`: the growth with NCI-H23 lung was 88.9%; in the test with NCI-H226 lung, 78.8%; in the test on NCI-H322M lung it was 90%; in the test on HOP-62 NSCLC, 81.8%; in the test with NCI-H460 lung, 88.4%; with HOP-92 NSCLC, 83.3%. Besides, the growth in the test on NCI-H522 lung was 98.1%; in the test with A549/ATCC NSCLC, 89.5%; with 786-0 renal, 111%; with COLO 205 colon, 103%; with DU-145 prostate it was 99.7%; in the test on K-562 leukemia it was 85.2%. The growth with MALME-3M melanoma was 94.2%; with MDA-MB-231 breast it was 71.4%; in the test with RXF 393 renal it was 106%; with SF-268 CNS it was 84.7%; in the test on SF-295 CNS it was 100%; with SF-539 CNS it was 102%. In addition, the growth is 94.4% in the test on UACC-257 melanoma and 97.5% in the test with M14 melanoma.
For `O=C(Nc1cccc(F)c1)c1cc(=O)[nH]c2cc(Br)ccc12`, the growth was 72.5% in the test with NCI-H23 lung; 54.7% in the test with NCI-H226 lung; 53.8% with NCI-H322M lung; 50.9% in the test on HOP-62 NSCLC; 21.9% in the test with NCI-H460 lung; 47.4% in the test with HOP-92 NSCLC. Besides, the growth with NCI-H522 lung is 23.9%; with A549/ATCC NSCLC it was 40.3%; in the test with 786-0 renal, 69.7%; in the test on COLO 205 colon it was 20.4%; with DU-145 prostate it was 74.2%; with K-562 leukemia it was 21.3%. Further, the growth in the test on MALME-3M melanoma was 52.8%; in the test with MDA-MB-231 breast, 72.2%; in the test on RXF 393 renal, 56.1%; in the test with SF-268 CNS it was 60.8%; in the test on SF-295 CNS, 38.9%; in the test with SF-539 CNS, 47.6%. Also, the figures for the growth in the test on UACC-257 melanoma and in the test with M14 melanoma were 57% and 29.5%, respectively.
As for `COc1cc(C)cc2oc3oc(=O)c(C(=O)c4cc5cc(Br)ccc5o4)cc3c(=O)c12`, the growth in the test on NCI-H23 lung was 107%; in the test on NCI-H226 lung it was 96.7%; in the test on NCI-H322M lung, 97.3%; in the test on HOP-62 NSCLC it was 104%; in the test on NCI-H460 lung, 107%; in the test with HOP-92 NSCLC, 102%. In addition, the growth in the test on NCI-H522 lung is 101%; in the test on A549/ATCC NSCLC, 102%; with 786-0 renal, 110%; with COLO 205 colon it was 125%; with DU-145 prostate, 113%; with K-562 leukemia it was 103%. Also, the growth is 98.8% with MALME-3M melanoma; 105% with MDA-MB-231 breast; 116% in the test with RXF 393 renal; 95% in the test on SF-268 CNS; 103% in the test on SF-295 CNS; 96.8% with SF-539 CNS. Moreover, the growth in the test with UACC-257 melanoma was 105%; in the test with M14 melanoma, 100%.
Consider `CCN(CC)CCCCCCNc1cccc2cc(Br)cnc12`, for which the growth in the test with NCI-H23 lung is 85.7%; with NCI-H226 lung it was 108%; in the test with NCI-H322M lung, 94.3%; in the test with HOP-62 NSCLC it was 118%; in the test with NCI-H460 lung, 87.3%; with HOP-92 NSCLC it was 71.6%. Also, the growth in the test on NCI-H522 lung is 26.7%; in the test with A549/ATCC NSCLC it was 97.8%; in the test on 786-0 renal it was 92.8%; in the test on COLO 205 colon, 89.9%; in the test on DU-145 prostate it was 91.4%; with K-562 leukemia it was -27.8% (active). The growth is 47.9% with MALME-3M melanoma; 67.9% with MDA-MB-231 breast; 91% with RXF 393 renal; 74.9% in the test with SF-268 CNS; 84.8% with SF-295 CNS; 94.4% with SF-539 CNS. For the same molecule, the growth was 80.7% in the test on UACC-257 melanoma and 50.1% in the test on M14 melanoma.
In the case of `C#C[C@]1(O)CC[C@H]2[C@@H]3CC=C4c5nc(N)sc5CC[C@]4(C)[C@H]3CC[C@@]21C`, the growth was 78% in the test on NCI-H23 lung; 83.8% in the test with NCI-H226 lung; 79.7% with NCI-H322M lung; 62.5% in the test on HOP-62 NSCLC; 86.9% with NCI-H460 lung; 62.2% with HOP-92 NSCLC. Further, the growth is 56.6% in the test on NCI-H522 lung; 65.9% with A549/ATCC NSCLC; -0.771% (active) with 786-0 renal; 80.5% in the test on COLO 205 colon; 71.2% with DU-145 prostate; 29.7% in the test with K-562 leukemia. Also, the growth in the test on MALME-3M melanoma was 42.1%; with MDA-MB-231 breast it was 45.4%; with RXF 393 renal it was -22.4% (active); with SF-268 CNS it was 62.8%; in the test on SF-295 CNS it was -43.6% (active); in the test on SF-539 CNS it was -32% (active). For the same molecule, the values for the growth with UACC-257 melanoma and with M14 melanoma were 72.8% and 81.1%, respectively.
On to `CC1(C)[C@@H](NOCCCN)CC[C@]2(C)[C@H]3C(=O)C=C4[C@@H]5C[C@](C)(C(=O)O)CC[C@]5(C)CC[C@@]4(C)[C@]3(C)CC[C@@H]12`, for which the growth with NCI-H23 lung was -39.4% [100 µM] (active); in the test with NCI-H226 lung, -44.8% [100 µM] (active); in the test with NCI-H322M lung, -94.4% [100 µM] (active); in the test on HOP-62 NSCLC, -84.4% [100 µM] (active); in the test with NCI-H460 lung, -67.2% [100 µM] (active); with HOP-92 NSCLC, -71.8% [100 µM] (active). The growth in the test with NCI-H522 lung was -57.7% [100 µM] (active); with A549/ATCC NSCLC, -27.4% [100 µM] (active); in the test with 786-0 renal, -78.6% [100 µM] (active); in the test with COLO 205 colon, -68.2% [100 µM] (active); in the test on DU-145 prostate, -49.8% [100 µM] (active); with K-562 leukemia, -8.83% [100 µM] (active). Also, the growth in the test with MALME-3M melanoma is -100% [100 µM] (active); in the test on MDA-MB-231 breast it was -88.4% [100 µM] (active); with RXF 393 renal, -54.3% [100 µM] (active); in the test with SF-268 CNS it was -51.8% [100 µM] (active); in the test with SF-295 CNS it was -56.3% [100 µM] (active); with SF-539 CNS, -93.5% [100 µM] (active). Also, the values for the growth in the test on UACC-257 melanoma and with M14 melanoma were -44.5% [100 µM] (active) and -20.3% [100 µM] (active), respectively.
Turning to `O=C1/C(=C/c2cccc(OCc3ccccc3)c2)Oc2cc(OCCN3CCCCC3)ccc21`, the growth with NCI-H23 lung was 86.4%; in the test on NCI-H226 lung it was 100%; in the test on NCI-H322M lung, 75.4%; in the test with HOP-62 NSCLC, 89.4%; in the test with NCI-H460 lung it was 83.3%; in the test on HOP-92 NSCLC, 46.9%. Further, the growth in the test on NCI-H522 lung was 106%; with A549/ATCC NSCLC it was 79.5%; in the test on 786-0 renal it was 67.7%; in the test with COLO 205 colon it was 93.8%; with DU-145 prostate, 88.1%; with K-562 leukemia, -37.8% (active). Besides, the growth in the test with MALME-3M melanoma is 58.3%; in the test on MDA-MB-231 breast, 71%; in the test on RXF 393 renal it was 68.6%; with SF-268 CNS it was 81%; in the test with SF-295 CNS, 95.5%; in the test on SF-539 CNS it was 68.1%. Moreover, the growth in the test on UACC-257 melanoma was 94.5%; in the test with M14 melanoma it was 88.6%.
